In all, about 5,500 compounds went through this assay and about 2,000 (36%) were called active. About 18% were inconclusive and are not listed. Cut-off read from the data, not from the text of the source: active = normalized growth mostly below about 0.91 (no sharp cut-off); inconclusive = no clear call, values can overlap the other calls; inactive = mostly above about 0.92. The list shows a part of the results.
Experiment: chemical genetic growth profiling, strain panel (AID 1159580);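 note: tested at 20 µM; growth read once vehicle control cultures reached saturation at 30 °C; 1 = growth at the plate median or of vehicle wells; lower values mean less growth of the strain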
Details: growth OD

Measured: normalized growth

Cc1ccc2cc3c(ccc4ccccc43)c3c2c1CC3
inactive: S. cerevisiae deletion strains, locus YAL013W, strain DEP1, hits give low values 0.998 | S. cerevisiae deletion strains, locus YBR021W, strain FUR4, hits give low values 0.988 | S. cerevisiae deletion strains, locus YBR229C, strain ROT2, hits give low values 0.982 | S. cerevisiae deletion strains, locus YCL029C, strain bik1, hits give low values 0.954 | S. cerevisiae deletion strains, locus YDL035C, strain GPR1, hits give low values 0.916 | S. cerevisiae deletion strains, locus YDL074C, strain BRE1, hits give low values 0.963 | S. cerevisiae deletion strains, locus YDL101C, strain DUN1, hits give low values 0.973 | S. cerevisiae deletion strains, locus YDL134C, strain PPH21, hits give low values 0.997 | S. cerevisiae deletion strains, locus YDL185W, strain tfp1, hits give low values 0.99 | S. cerevisiae deletion strains, locus YDR101C, strain arx1, hits give low values 0.96 | S. cerevisiae deletion strains, locus YDR150W, strain NUM1, hits give low values 1 | S. cerevisiae deletion strains, locus YDR388W, hits give low values 0.96 | S. cerevisiae deletion strains, locus YEL061C, strain CIN8, hits give low values 0.994 | S. cerevisiae deletion strains, locus YER110C, hits give low values 0.952 | S. cerevisiae deletion strains, locus YER155C, strain BEM2, hits give low values 0.997 | S. cerevisiae deletion strains, locus YER167W, strain BCK2, hits give low values 0.917 | S. cerevisiae deletion strains, locus YGL078C, strain dbp3, hits give low values 1 | S. cerevisiae deletion strains, locus YGL248W, strain PDE1, hits give low values 0.981 | S. cerevisiae deletion strains, locus YGR078C, strain PAC10, hits give low values 0.957 | S. cerevisiae deletion strains, locus YGR135W, strain pre9, hits give low values 0.924 | S. cerevisiae deletion strains, locus YGR229C, strain SMI1, hits give low values 0.841 | S. cerevisiae deletion strains, locus YGR252W, strain gcn5, hits give low values 0.922 | S. cerevisiae deletion strains, locus YHR079C, strain IRE1 (second series), hits give low values 0.954 | S. cerevisiae deletion strains, locus YHR094C, strain hxt1, hits give low values 0.981 | S. cerevisiae deletion strains, locus YHR129C, strain ARP1, hits give low values 0.983 | S. cerevisiae deletion strains, locus YHR200W, strain rpn10, hits give low values 0.933 | S. cerevisiae deletion strains, locus YIL066C, strain RNR3, hits give low values 0.949 | S. cerevisiae deletion strains, locus YIL073C, strain SPO22, hits give low values 0.906 | S. cerevisiae deletion strains, locus YIL125W, strain kgd1, hits give low values 0.941 | S. cerevisiae deletion strains, locus YIR030C, strain dcg1, hits give low values 0.961 | S. cerevisiae deletion strains, locus YJL095W, strain BCK1, hits give low values 0.828 | S. cerevisiae deletion strains, locus YJL134W, strain LCB3, hits give low values 0.99 | S. cerevisiae deletion strains, locus YJL168C, strain set2, hits give low values 0.967 | S. cerevisiae deletion strains, locus YJL187C, strain SWE1 (second series), hits give low values 0.99 | S. cerevisiae deletion strains, locus YJR043C, strain POL32, hits give low values 0.993 | S. cerevisiae deletion strains, locus YJR075W, strain HOC1, hits give low values 0.904 | S. cerevisiae deletion strains, locus YKL009W, strain mrt4, hits give low values 0.999 | S. cerevisiae deletion strains, locus YKL068W, hits give low values 0.997 | S. cerevisiae deletion strains, locus YKL085W, strain MDH1 (second series), hits give low values 0.999 | S. cerevisiae deletion strains, locus YKL085W, strain MDH1, hits give low values 0.999 | S. cerevisiae deletion strains, locus YKL190W, strain CNB1, hits give low values 0.958 | S. cerevisiae deletion strains, locus YLR058C, strain SHM2, hits give low values 0.981 | S. cerevisiae deletion strains, locus YLR102C, strain apc9, hits give low values 0.983 | S. cerevisiae deletion strains, locus YLR330W, strain CHS5, hits give low values 0.986 | S. cerevisiae deletion strains, locus YLR342W, strain FKS1 (second series), hits give low values 0.91 | S. cerevisiae deletion strains, locus YLR371W, strain rom2, hits give low values 0.974 | S. cerevisiae deletion strains, locus YML016C, strain PPZ1, hits give low values 0.987 | S. cerevisiae deletion strains, locus YML032C, strain rad52, hits give low values 0.908 | S. cerevisiae deletion strains, locus YML124C, strain tub3, hits give low values 0.98 | S. cerevisiae deletion strains, locus YMR078C, strain ctf18, hits give low values 0.959 | S. cerevisiae deletion strains, locus YMR263W, strain SAP30, hits give low values 0.986 | S. cerevisiae deletion strains, locus YMR307W, strain GAS1, hits give low values 0.711 | S. cerevisiae deletion strains, locus YNL067W, strain RPL9B, hits give low values 0.985 | S. cerevisiae deletion strains, locus YNL128W, strain TEP1, hits give low values 0.931 | S. cerevisiae deletion strains, locus YNL153C, strain GIM3, hits give low values 1.03 | S. cerevisiae deletion strains, locus YNL233W, strain BNI4, hits give low values 0.933 | S. cerevisiae deletion strains, locus YNL250W, strain rad50, hits give low values 0.966 | S. cerevisiae deletion strains, locus YNL271C, strain bni1, hits give low values 0.959 | S. cerevisiae deletion strains, locus YNL298W, strain CLA4, hits give low values 0.949 | S. cerevisiae deletion strains, locus YNL322C, strain KRE1, hits give low values 0.998 | S. cerevisiae deletion strains, locus YNR052C, strain pop2, hits give low values 0.951 | S. cerevisiae deletion strains, locus YOL006C, strain TOP1, hits give low values 0.937 | S. cerevisiae deletion strains, locus YOL012C, strain htz1 0.778 | S. cerevisiae deletion strains, locus YOR061W, strain CKA2, hits give low values 0.98 | S. cerevisiae deletion strains, locus YOR069W, strain VPS5, hits give low values 0.988 | S. cerevisiae deletion strains, locus YOR136W, strain idh2, hits give low values 0.927 | S. cerevisiae deletion strains, locus YOR144C, strain elg1, hits give low values 0.963 | S. cerevisiae deletion strains, locus YOR316C, strain cot1, hits give low values 0.981 | S. cerevisiae deletion strains, locus YPL055C, strain LGE1, hits give low values 0.931 | S. cerevisiae deletion strains, locus YPL241C, strain CIN2, hits give low values 1 | S. cerevisiae deletion strains, locus YPR119W, strain clb2, hits give low values 0.976 | S. cerevisiae deletion strains, locus YPR141C, strain kar3, hits give low values 0.983 | S. cerevisiae deletion strains, locus YPR163C, strain tif3, hits give low values 0.916 | S. cerevisiae deletion strains, locus YPR167C, strain met16, hits give low values 0.968 | S. cerevisiae deletion strains, strain wtn01, hits give low values 0.928 | S. cerevisiae strains, strain wild type, hits give low values 0.97
active: S. cerevisiae deletion strains, locus YDL192W, strain arf1, hits give low values 0.795 | S. cerevisiae deletion strains, locus YDR162C, strain NBP2, hits give low values 0.626 | S. cerevisiae deletion strains, locus YDR318W, strain mcm21, hits give low values 0.884 | S. cerevisiae deletion strains, locus YDR502C, strain sam2, hits give low values 0.868 | S. cerevisiae deletion strains, locus YGL086W, strain mad1, hits give low values 0.894 | S. cerevisiae deletion strains, locus YHR030C, strain SLT2, hits give low values 0.837 | S. cerevisiae deletion strains, locus YKR001C, strain vps1, hits give low values 0.685 | S. cerevisiae deletion strains, locus YLR039C, strain RIC1, hits give low values 0.64 | S. cerevisiae deletion strains, locus YLR262C, strain YPT6, hits give low values 0.568 | S. cerevisiae deletion strains, locus YLR268W, strain sec22, hits give low values 0.838 | S. cerevisiae deletion strains, locus YLR418C, strain cdc73, hits give low values 0.532 | S. cerevisiae deletion strains, locus YMR223W, strain ubp8, hits give low values 0.844 | S. cerevisiae deletion strains, locus YNL307C, strain MCK1, hits give low values 0.591 | S. cerevisiae deletion strains, locus YOL147C, strain pex11, hits give low values 0.896 | S. cerevisiae deletion strains, locus YOR184W, strain ser1, hits give low values 0.559

From PubChem BioAssay AID1159580 (chemical genetic matrix, 2015)
